The target in assay [1] is T1, Protein kinase C zeta type (Homo sapiens) (UniProt Q05513).
T1 sequence (whole entry): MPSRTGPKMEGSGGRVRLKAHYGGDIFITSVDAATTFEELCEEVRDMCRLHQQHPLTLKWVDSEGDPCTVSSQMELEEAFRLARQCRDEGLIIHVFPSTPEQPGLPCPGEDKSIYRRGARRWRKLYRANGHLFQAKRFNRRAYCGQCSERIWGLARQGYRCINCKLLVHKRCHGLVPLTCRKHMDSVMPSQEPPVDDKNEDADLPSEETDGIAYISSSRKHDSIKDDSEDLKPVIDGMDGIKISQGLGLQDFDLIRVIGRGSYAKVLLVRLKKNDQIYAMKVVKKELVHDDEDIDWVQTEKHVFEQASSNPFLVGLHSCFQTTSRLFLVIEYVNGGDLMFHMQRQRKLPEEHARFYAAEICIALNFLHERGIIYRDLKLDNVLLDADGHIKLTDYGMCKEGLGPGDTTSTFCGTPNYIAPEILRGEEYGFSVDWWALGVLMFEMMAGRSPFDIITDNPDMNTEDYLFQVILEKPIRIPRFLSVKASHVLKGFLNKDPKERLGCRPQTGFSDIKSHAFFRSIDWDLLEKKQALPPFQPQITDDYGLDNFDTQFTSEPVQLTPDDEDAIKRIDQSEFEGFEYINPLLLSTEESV
The settings on record: at 1 µM.

Assay [2] concerns the target T2, Mitogen-activated protein kinase kinase kinase 5 (Homo sapiens) (UniProt Q99683).
T2 sequence (whole entry): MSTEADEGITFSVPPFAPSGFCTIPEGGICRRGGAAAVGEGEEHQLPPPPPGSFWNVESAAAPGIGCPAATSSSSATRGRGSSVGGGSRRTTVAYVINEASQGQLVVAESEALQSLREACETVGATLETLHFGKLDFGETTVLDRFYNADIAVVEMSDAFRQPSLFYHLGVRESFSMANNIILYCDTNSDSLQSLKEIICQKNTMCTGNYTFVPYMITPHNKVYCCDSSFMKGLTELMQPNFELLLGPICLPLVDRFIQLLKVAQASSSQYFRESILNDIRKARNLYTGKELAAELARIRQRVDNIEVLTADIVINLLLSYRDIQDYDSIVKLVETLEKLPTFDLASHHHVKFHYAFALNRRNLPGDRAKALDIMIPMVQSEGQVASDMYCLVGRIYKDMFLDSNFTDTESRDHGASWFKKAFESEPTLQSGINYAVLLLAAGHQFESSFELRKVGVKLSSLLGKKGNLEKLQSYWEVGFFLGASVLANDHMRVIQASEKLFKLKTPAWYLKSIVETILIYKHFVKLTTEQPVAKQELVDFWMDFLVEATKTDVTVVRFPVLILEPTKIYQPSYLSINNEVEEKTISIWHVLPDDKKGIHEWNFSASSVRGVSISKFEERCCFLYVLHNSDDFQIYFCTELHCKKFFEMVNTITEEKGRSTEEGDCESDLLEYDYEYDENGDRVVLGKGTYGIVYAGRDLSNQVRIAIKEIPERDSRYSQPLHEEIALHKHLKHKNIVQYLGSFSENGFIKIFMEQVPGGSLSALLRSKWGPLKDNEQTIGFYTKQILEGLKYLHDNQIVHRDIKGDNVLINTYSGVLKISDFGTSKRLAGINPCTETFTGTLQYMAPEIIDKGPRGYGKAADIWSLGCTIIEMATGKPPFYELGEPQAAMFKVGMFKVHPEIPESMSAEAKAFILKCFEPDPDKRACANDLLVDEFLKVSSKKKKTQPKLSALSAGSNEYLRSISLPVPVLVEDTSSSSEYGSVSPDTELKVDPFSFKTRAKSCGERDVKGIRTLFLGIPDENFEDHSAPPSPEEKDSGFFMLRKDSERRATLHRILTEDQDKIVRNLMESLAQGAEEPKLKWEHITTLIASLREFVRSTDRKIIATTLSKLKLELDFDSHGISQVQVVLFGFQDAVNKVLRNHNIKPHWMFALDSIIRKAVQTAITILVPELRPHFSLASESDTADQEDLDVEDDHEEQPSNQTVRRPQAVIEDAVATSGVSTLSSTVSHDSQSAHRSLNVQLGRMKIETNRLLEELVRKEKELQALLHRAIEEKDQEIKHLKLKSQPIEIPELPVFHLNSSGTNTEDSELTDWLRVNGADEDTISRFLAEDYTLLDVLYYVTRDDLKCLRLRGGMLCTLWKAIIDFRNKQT
Conditions: at 10 µM; call rule not given here.

Assay [3] has as its target Tyrosine-protein kinase ABL1 (Homo sapiens) (UniProt P00519). Conditions: at 1 µM.
Assay [4] shares this target. Conditions: at 10 µM.
The target of assay [5] is Tyrosine-protein kinase ABL2 (Homo sapiens) (UniProt P42684). The settings on record: at 1 µM.
Assay [6] has the same target. Conditions: at 10 µM.
In assay [7] the target is T3, Aurora kinase A (Homo sapiens) (UniProt O14965).
T3 sequence (whole entry): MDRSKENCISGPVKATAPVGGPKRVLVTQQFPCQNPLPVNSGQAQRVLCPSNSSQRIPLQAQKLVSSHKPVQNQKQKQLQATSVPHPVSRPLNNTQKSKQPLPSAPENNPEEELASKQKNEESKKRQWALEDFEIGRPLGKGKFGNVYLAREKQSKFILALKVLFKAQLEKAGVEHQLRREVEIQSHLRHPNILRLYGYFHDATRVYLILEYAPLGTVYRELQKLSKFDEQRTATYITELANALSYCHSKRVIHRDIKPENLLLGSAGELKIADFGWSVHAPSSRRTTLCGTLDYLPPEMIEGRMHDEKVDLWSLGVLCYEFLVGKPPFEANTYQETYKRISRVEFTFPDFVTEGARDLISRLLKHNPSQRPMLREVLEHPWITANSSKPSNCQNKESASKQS
The settings on record: at 1 µM.

Assay [8] has as its target T3, Aurora kinase A (Homo sapiens). The settings on record: at 10 µM.
Assay [9] addresses Aurora kinase B (Homo sapiens) (UniProt Q96GD4). The settings on record: at 1 µM.
The target is the same in assay [10]. Conditions: at 10 µM.
Assay [11] addresses T4, Aurora kinase C (Homo sapiens) (UniProt Q9UQB9).
T4 sequence (whole entry): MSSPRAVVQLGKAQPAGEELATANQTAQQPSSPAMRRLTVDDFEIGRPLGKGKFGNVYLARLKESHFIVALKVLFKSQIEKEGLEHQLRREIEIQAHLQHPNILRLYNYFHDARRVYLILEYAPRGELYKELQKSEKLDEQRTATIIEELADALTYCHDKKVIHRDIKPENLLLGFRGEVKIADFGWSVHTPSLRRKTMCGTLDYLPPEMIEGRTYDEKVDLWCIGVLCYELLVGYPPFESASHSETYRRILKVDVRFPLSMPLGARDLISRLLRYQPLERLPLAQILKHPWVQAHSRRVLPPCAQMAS
The settings on record: at 1 µM.

Assay [12] concerns the target T4, Aurora kinase C (Homo sapiens). Conditions: at 10 µM.
Assay [13] addresses Tyrosine-protein kinase receptor UFO (Homo sapiens) (UniProt P30530). Conditions: at 1 µM.
Assay [14] shares this target. The settings on record: at 10 µM.
In assay [15] the target is Protein-tyrosine kinase 6 (Homo sapiens) (UniProt Q13882). Conditions: at 1 µM.
The target is the same in assay [16]. Conditions: at 10 µM.
The target in assay [17] is Tyrosine-protein kinase BTK (Homo sapiens) (UniProt Q06187). The settings on record: at 1 µM.
Assay [18] has the same target. The settings on record: at 10 µM.
The target of assay [19] is Tyrosine-protein kinase Blk (Homo sapiens) (UniProt P51451). The settings on record: at 1 µM.
The target is the same in assay [20]. The settings on record: at 10 µM.

Structures are written as SMILES.

Protein-tyrosine kinase 6 (Homo sapiens), sequence (Q13882 whole entry, looked up): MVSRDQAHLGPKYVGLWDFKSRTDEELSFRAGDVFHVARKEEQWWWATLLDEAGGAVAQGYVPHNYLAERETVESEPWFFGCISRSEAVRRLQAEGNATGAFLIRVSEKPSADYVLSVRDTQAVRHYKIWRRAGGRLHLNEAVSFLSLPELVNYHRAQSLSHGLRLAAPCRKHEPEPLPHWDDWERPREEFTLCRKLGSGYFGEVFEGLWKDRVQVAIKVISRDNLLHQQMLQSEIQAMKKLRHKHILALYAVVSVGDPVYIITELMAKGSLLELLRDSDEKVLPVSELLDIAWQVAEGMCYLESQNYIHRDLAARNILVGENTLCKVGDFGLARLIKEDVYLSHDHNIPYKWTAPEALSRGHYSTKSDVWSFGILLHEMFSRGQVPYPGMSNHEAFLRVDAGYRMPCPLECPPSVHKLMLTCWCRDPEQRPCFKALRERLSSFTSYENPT
Tyrosine-protein kinase ABL1 (Homo sapiens), sequence (P00519 whole entry): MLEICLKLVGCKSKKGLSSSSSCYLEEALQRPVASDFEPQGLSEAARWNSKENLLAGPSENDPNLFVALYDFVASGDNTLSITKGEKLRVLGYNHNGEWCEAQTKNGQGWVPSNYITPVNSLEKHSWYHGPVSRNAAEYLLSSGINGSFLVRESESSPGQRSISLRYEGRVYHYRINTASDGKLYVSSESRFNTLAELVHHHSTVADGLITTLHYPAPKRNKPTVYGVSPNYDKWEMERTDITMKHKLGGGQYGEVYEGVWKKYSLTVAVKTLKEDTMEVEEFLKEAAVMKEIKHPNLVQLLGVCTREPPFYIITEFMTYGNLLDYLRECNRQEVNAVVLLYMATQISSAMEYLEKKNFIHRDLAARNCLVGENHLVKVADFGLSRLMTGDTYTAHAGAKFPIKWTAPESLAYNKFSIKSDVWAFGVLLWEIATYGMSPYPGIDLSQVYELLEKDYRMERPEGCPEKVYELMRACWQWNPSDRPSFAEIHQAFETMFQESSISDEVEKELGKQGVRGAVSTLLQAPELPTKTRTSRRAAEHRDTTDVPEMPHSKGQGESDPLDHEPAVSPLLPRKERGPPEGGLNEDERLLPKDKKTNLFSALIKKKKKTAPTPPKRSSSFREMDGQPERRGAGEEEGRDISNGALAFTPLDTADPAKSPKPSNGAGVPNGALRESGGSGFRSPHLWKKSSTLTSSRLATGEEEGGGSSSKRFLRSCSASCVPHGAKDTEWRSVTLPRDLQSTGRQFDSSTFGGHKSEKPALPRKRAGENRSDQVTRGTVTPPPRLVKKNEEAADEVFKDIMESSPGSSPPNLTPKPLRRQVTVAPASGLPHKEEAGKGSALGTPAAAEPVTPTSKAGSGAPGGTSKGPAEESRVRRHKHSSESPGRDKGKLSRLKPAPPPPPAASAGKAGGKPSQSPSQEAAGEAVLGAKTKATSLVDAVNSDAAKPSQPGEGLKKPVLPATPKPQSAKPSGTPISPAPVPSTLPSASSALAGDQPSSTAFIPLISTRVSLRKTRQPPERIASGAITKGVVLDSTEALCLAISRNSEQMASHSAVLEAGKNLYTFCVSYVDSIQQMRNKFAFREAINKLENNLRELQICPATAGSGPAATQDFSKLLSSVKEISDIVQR
Aurora kinase B (Homo sapiens), sequence (Q96GD4 whole entry): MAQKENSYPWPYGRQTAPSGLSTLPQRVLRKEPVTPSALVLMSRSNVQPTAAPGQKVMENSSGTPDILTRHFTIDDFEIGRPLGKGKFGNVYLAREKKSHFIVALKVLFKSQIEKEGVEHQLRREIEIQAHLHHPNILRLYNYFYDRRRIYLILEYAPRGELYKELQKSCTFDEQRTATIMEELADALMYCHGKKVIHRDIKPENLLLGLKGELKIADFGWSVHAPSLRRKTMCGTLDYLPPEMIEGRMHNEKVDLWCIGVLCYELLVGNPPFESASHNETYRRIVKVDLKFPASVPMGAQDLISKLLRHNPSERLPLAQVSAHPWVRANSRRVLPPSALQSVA
Tyrosine-protein kinase receptor UFO (Homo sapiens), sequence (P30530 whole entry): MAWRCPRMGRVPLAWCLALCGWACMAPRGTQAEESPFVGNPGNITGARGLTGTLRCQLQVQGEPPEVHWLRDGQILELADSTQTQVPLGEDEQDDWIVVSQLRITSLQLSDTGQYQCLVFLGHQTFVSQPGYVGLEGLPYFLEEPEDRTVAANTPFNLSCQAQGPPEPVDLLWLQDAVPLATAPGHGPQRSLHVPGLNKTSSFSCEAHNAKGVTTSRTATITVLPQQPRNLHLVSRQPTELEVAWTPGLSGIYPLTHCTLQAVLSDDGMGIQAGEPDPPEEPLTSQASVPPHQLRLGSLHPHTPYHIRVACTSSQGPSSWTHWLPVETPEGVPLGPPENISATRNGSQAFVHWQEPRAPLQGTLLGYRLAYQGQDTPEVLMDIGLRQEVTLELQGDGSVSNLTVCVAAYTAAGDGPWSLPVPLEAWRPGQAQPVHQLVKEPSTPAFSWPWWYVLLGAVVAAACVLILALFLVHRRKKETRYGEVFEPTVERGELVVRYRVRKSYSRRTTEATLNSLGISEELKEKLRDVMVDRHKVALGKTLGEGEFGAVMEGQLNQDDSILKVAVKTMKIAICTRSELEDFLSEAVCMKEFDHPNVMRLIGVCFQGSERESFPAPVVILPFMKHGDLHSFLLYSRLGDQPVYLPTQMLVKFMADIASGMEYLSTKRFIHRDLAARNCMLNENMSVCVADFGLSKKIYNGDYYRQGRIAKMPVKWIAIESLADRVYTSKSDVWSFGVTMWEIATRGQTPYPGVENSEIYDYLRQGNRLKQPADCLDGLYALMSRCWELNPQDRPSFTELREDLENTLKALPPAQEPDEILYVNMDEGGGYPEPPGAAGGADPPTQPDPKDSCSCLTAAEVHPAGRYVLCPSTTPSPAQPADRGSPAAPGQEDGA
Tyrosine-protein kinase ABL2 (Homo sapiens), sequence (P42684 whole entry): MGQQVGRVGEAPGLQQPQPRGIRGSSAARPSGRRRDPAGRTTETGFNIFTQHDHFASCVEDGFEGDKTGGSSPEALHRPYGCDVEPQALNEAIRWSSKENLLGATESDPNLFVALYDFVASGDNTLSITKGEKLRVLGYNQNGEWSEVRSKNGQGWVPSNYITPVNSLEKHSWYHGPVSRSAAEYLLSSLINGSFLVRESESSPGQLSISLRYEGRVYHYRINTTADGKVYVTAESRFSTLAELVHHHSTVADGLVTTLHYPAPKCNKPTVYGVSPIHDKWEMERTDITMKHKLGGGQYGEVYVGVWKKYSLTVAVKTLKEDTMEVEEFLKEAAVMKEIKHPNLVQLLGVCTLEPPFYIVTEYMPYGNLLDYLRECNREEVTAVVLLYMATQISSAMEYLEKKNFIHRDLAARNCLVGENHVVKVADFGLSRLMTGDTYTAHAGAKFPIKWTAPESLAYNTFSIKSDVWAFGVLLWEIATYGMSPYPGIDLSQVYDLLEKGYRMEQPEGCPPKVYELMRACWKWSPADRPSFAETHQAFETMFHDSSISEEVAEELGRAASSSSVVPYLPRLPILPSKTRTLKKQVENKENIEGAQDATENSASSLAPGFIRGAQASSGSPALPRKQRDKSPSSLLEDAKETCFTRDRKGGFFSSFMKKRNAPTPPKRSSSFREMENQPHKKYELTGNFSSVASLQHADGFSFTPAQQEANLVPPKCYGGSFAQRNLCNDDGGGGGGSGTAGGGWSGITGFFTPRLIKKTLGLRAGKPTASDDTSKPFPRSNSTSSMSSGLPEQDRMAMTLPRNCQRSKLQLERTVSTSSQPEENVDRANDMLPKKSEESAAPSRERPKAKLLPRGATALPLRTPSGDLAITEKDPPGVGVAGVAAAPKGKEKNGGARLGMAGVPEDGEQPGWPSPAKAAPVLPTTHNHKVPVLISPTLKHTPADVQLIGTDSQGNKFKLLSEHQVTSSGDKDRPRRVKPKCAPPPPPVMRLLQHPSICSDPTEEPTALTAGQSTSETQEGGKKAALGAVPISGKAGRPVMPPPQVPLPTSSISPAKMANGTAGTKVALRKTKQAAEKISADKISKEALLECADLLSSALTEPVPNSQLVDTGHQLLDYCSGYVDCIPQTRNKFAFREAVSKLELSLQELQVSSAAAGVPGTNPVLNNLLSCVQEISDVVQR
Tyrosine-protein kinase BTK (Homo sapiens), sequence (Q06187 whole entry): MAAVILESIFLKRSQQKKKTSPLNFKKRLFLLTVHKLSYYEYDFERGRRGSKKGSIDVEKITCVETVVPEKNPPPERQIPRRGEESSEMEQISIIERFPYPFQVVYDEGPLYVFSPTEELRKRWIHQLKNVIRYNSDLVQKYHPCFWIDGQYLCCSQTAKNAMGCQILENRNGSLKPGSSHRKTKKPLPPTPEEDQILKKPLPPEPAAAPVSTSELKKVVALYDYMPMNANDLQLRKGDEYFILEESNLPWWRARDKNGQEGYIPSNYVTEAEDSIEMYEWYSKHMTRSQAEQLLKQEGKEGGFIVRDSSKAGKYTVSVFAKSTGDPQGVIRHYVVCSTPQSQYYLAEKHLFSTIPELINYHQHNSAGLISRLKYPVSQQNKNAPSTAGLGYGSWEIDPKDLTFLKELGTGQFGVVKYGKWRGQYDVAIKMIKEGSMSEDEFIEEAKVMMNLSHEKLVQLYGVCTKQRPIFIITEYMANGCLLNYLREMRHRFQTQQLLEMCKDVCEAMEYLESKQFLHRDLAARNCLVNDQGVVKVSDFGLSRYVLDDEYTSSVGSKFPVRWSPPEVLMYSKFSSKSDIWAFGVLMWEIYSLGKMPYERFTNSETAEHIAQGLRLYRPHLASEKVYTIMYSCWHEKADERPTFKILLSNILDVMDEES

Regarding `c1ccc(-c2n[nH]cc2-c2ccnc3ccccc23)nc1`, the residual activity was 108% (inactive) in assay [1]; 105% in assay [2]; 69% in [3]; 14% in assay [4]; 64% in [5]; 18% in assay [6]. For the same molecule, the residual activity in assay [7] was 99%; in [8] it was 103%; in [9], 75%; in assay [10] it was 51%; in assay [11] it was 100%; in assay [12] it was 66%. In addition, the residual activity was determined as 65% in assay [13]; 80% in assay [14]; 93% in assay [15]; 37% in [16]; 102% in assay [17]; 100% in [18]. Moreover, the residual activity in assay [19] turned out to be 102%; in assay [20], 59%.
As to `CCN(CC)CCCCN1c2ccccc2Oc2ccc(Cl)cc21`, the residual activity in assay [1] is 114% (inactive); in [2], 114%; in assay [3], 124%; in assay [4] it was 102%; in assay [5], 140%; in assay [6], 122%. The residual activity in assay [7] turned out to be 97%; in [8] it was 140%; in assay [9], 141%; in [10], 103%; in [11], 108%; in assay [12], 92%. For the same molecule, the residual activity in assay [13] was determined as 88%; in assay [14], 83%; in assay [15], 118%; in assay [16], 108%; in assay [17] it was 78%; in assay [18], 109%. The residual activity in [19] was 110%; in [20], 88%.
With `COc1cc2ncc(-c3ccccc3)nc2cc1OC`, the residual activity in assay [2] was 77%; in assay [3], 96%; in assay [4] it was 83%; in assay [5] it was 99%; in assay [6], 84%; in [7], 83%. Also, the residual activity in assay [8] was 98%; in assay [9], 83%; in [10], 50%; in assay [13] it was 96%; in [14], 84%.
Take `CN(C)CCCn1cc(C2=C(c3c[nH]c4ccccc34)C(=O)NC2=O)c2ccccc21`: the residual activity in assay [1] was 72% (inactive); in assay [2], 108%; in assay [3], 108%; in assay [4], 108%; in assay [5], 90%; in assay [6] it was 76%. The residual activity in assay [7] was determined as 100%; in [8], 80%; in [9] it was 31%; in [10], 7%; in [11], 109%; in assay [12] it was 72%. Further, the residual activity in assay [13] amounted to 70%; in assay [14] it was 39%; in assay [15] it was 110%; in assay [16] it was 89%; in assay [17], 89%; in [18], 72%. Further, the results for the residual activity in [19] and in assay [20] were 65% and 13%, respectively.
Consider `COc1ccc(CNc2nc(N(CCO)CCO)nc3c2ncn3C(C)C)cc1`, for which the residual activity is 105% (inactive) in assay [1]; 85% in assay [2]; 100% in assay [3]; 73% in assay [4]; 113% in assay [5]; 76% in assay [6]. In addition, the residual activity is 89% in [7]; 96% in [8]; 95% in assay [9]; 73% in assay [10]; 75% in assay [11]; 85% in assay [12]. The residual activity in assay [13] is 92%; in [14] it was 75%; in assay [15], 104%; in assay [16], 101%; in assay [17], 88%; in assay [18] it was 86%. Moreover, the residual activity worked out at 96% in [19] and 83% in assay [20].
With `Cc1cncc2cccc(S(=O)(=O)N3CCCN(C(=O)CN)C[C@H]3C)c12`, the residual activity in assay [1] is 88% (inactive); in assay [2], 87%; in assay [3], 88%; in assay [6] it was 92%; in assay [7], 64%; in [8] it was 36%. The residual activity in assay [9] was 6%; in [10], 3%; in [11], 5%; in [12], 1%; in assay [13] it was 88%; in assay [14] it was 74%. For the same molecule, the residual activity in [19] worked out at 122%; in assay [20] it was 75%.
Turning to `O=C(O)c1ccc2c3c1cccc3c(=O)n1c3ccccc3nc21`, the residual activity in assay [1] is 112% (inactive); in assay [2] it was 72%; in [3], 101%; in [4], 80%; in assay [5], 91%; in assay [6] it was 74%. The residual activity was determined as 72% in [7]; 16% in assay [8]; 64% in assay [9]; 18% in assay [10]; 82% in [11]; 43% in [12]. Besides, the residual activity in [13] was found to be 61%; in assay [14] it was 35%; in [15], 110%; in assay [16], 105%; in assay [17], 88%; in assay [18], 83%. Moreover, the figures for the residual activity in assay [19] and in assay [20] were 99% and 81%, respectively.

For the origin of these results see ChEMBL document CHEMBL2218924, “A broad activity screen in support of a chemogenomic map for kinase signalling research and drug discovery” (Biochem J, 2013).
